PubChem BioAssay AID2390 (National Center for Advancing Translational Sciences (NCATS), 2010)
The list shows a part of the results. Inconclusive results are not listed. Active and inactive are the calls of the source. The call rests on the fitted dose curve; in most records, active means well fitted inhibition curve with a large enough effect; inconclusive means small, poorly fitted or top-dose-only effect; inactive means no such curve, though single readings can be large or run the other way.

Target: Regulator of G-protein signaling 12 (Homo sapiens) (UniProt O14924)
Sequence (O14924 whole entry, looked up): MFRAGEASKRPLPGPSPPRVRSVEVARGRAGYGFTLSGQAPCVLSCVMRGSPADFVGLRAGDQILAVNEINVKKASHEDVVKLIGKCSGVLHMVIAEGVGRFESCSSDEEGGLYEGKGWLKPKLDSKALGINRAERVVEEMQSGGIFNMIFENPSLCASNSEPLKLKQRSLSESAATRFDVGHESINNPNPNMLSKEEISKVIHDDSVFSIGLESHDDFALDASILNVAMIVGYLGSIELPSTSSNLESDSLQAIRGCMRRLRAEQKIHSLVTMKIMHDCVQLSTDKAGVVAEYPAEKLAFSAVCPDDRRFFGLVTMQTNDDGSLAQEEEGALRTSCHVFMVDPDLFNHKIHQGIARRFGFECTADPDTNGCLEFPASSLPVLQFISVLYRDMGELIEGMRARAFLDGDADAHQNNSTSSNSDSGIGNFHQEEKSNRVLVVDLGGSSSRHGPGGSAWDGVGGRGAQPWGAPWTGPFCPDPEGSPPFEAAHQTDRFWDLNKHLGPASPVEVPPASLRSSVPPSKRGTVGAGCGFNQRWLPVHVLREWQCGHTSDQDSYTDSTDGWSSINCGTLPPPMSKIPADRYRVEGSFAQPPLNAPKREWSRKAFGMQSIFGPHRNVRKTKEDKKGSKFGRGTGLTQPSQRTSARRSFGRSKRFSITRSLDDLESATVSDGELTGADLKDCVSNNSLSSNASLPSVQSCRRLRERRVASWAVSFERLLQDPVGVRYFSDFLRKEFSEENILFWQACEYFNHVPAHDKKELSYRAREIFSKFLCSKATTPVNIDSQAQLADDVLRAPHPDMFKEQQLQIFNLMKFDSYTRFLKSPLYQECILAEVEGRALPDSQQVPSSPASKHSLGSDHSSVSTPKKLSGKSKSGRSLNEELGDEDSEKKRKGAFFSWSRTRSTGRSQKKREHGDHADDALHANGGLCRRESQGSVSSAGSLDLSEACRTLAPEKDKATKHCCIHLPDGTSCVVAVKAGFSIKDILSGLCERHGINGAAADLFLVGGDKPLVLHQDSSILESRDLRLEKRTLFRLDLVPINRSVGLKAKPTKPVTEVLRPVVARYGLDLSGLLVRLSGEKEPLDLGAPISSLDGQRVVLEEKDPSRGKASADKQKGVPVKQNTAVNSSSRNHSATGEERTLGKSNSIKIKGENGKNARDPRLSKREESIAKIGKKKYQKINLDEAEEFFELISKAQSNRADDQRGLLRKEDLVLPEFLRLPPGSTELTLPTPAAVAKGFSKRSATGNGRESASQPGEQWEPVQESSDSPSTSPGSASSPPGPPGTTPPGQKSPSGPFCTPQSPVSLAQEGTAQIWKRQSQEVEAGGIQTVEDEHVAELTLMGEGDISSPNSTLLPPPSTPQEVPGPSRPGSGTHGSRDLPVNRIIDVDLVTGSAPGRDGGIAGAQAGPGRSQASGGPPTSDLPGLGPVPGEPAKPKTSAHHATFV
Test: Confirmation qHTS Assay for Inhibitors of RGS12 GoLoco Motif Activity (Red Fluorophore)
Details: Gai1/rhodamine-RGS12 GoLoco peptide fluorescence polarization; series mostly up to 57.1 µM; activity, negative = inhibition: at the top concentration
Text: G-protein-coupled receptors (GPCRs) are major targets for drug discovery. The regulator of G-protein signaling (RGS)-protein family has important roles in GPCR signal transduction. RGS proteins contain a conserved RGS-box, which is often accompanied by other signaling regulatory elements. RGS proteins accelerate the deactivation of G proteins to reduce GPCR signaling; however, some also have an effector function and transmit signals. Combining GPCR agonists with RGS inhibitors should potentiate responses, and could markedly increase the agonist's regional specificity. The diversity of RGS proteins with highly localized and dynamically regulated distributions in brain makes them attractive targets for pharmacotherapy of central nervous system disorders. […] A complex of Gai1 and fluorescently labeled G-alpha-binding peptide (the "GoLoco motif") derived from RGS12 is incubated with library members. Inhibitors of the binding are detected by a decrease in the fluorescence polarization (FP) of the fluorophore. Protein was supplied by Prof. David Siderovski, University of North Carolina at Chapel Hill. This BioAssay is a confirmatory run of primary qHTS protocol (AID: 880). See following reference for more details: Kimple AJ, et al. Comb Chem High Throughput Screen. 2008 Jun;11(5):396-409. Assay Submitter: Siderovski, David P, University of North Carolina at Chapel Hill Screening Center PI: Austin, C.P. Screening Center: NIH Chemical Genomics Center [NCGC] NIH Grant: NS053754-01
Reagents/Controls: Assay Buffer: 10 mM Tris-HCl, 150 mM NaCl, 0.1 mM GDP (prepared fresh), and 0.05% NP40 at pH 7.5. […] 15 nM Rhodamine labeled peptide/25 nM protein in columns 1, 2, 5 - 48. Titration of unlabeled peptide control ([H][…][NH2], custom synthesized and HPLC-purified by Tufts University Core Facility) from 20 mM, then 1:2 dilution, 16-point in duplicate, pin-transferred to column 2, rows 1 to 32. Column 1 is neutral. Rhodamine-labeled peptide (Rhodamine-[…]-NH2) was custom-synthesized and HPLC-purified by Invitrogen (Carlsbad, CA). Assay Steps. Four uL of reagents were dispensed to 1536-well Greiner black solid-bottom plates. Compounds and controls (23 nL) were transferred via Kalypsys PinTool. The plates were incubated for 10 min at room temperature, and then read on ViewLux (Perkin-Elmer) High-throughput CCD imager using BODIPY for the rhodamine-labeled decapeptide probe. During dispense, reagent bottles were kept submerged into 4 deg C water bath and all liquid lines were covered with aluminum foil to minimize probe and protein degradation. All screening operations were performed on a Kalypsys robotic system (Kalypsys, Inc., San Diego, CA) containing one RX-130 and two RX-90 anthropomorphic robotic arms.

Structure (SMILES)	Potency	activity, negative = inhibition
Cc1cc2nc3c(=O)n(Cc4ccccc4)c(=O)[nH]c3nc2cc1N	3.98 µM (active)	–
O=C(Nc1cccc(Nc2nccc(Nc3cccc(C(F)(F)F)c3)n2)c1)C1CC1	–	11.2% (inactive)
Cc1nn(C)cc1N1C(=O)c2cccc3c(N)ccc(c23)C1=O	14.1 µM (active)	–
CCn1c(SCC(=O)NCc2ccco2)nnc1-c1ccc(N)cc1	–	13.1% (inactive)
